About 1,400 (0.42%) of roughly 330,000 compounds were called active. This excerpt belongs to a sample that is enriched for actives. Unmarked numbers belong to inactive results.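 The calls were made as follows: active = at least 40% inhibition at 20 µM here, with at most 30% in a related deaminase screen; inactive = the rest.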

The target of this assay is DNA dC->dU-editing enzyme APOBEC-3A (Homo sapiens) (UniProt P31941). Description: APOBEC3A ssDNA deaminase inhibitors, primary screen, selectivity assay for APOBEC3G inhibitor project, biochemical, FAM/TAMRA oligo cleavage fluorescence (AID 493011).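 Also: plate controls were A3A with DMSO for no effect and wells lacking A3A enzyme for full effect.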 To be noted: recombinant A3A, FAM/TAMRA ssDNA deamination fluorescence; at 20 µM; hits give high values.
Chain of DNA dC->dU-editing enzyme APOBEC-3A (Homo sapiens) (P31941 whole entry, looked up): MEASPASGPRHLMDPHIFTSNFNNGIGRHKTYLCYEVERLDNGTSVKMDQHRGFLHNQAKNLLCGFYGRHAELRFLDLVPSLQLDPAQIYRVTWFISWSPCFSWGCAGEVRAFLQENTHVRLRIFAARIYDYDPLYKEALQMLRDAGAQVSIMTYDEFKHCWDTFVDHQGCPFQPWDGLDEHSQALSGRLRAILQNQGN
As for `CCOc1cc(C)c(S(=O)(=O)NCc2ccccn2)cc1C`, the inhibition was -6.13%. Then `Cc1ccc(C2=C/C(=C\c3cccnc3)C(=O)O2)cc1`, with 42.5% (active). The result for `Cc1ccc(NC(=O)c2cc([N+](=O)[O-])ccc2Cl)c(O)c1` reads 1.45%; that for `O=C(Nc1ccccc1)c1cc2ccccc2[nH]1`, 2.51%; that for `CCN(CC)c1ccc(S(=O)(=O)N2CCCCC2)cc1NC(=O)C1=COCCO1`, -3.33%. The result for `COc1ccc(C(=O)OCC(=O)NC(=O)CCSc2ccccc2)cc1` reads 0.284%.

For the molecule `O=[N+]([O-])c1cc(S(=O)(=O)N2CCCC2)ccc1NN=C1CCCC1`, the inhibition is -1.16%.

As to `Cc1ccccc1NC(=O)CN1C(=O)N/C(=C\c2cccn2-c2cccc(C(=O)O)c2)C1=O`, the inhibition is 93.1%. `CCn1c(SCC(=O)Nc2cccc(F)c2)nnc1-c1cc2cc(Br)ccc2o1`: the inhibition was 49.5% (active).

`CCOc1ccc(C(=O)CCN2CCOCC2)cc1`: the inhibition was -4.07%. `Cc1ccc(CCCOC(=O)C[N+]2(C)CCCCC2)cc1`: the inhibition was 75.2% (active). Turning to `COc1ccc(N2C(=O)CC(Nc3ccc(F)cc3)C2=O)c([N+](=O)[O-])c1` (stereo not drawn), the inhibition was -1.69%. As to `CCN1C(=S)N[C@@H](CCc2ccccc2)[C@H](C(=O)OC)[C@H]1C`, the inhibition is -3.49%. The result for `C[n+]1ccc(C(=O)NCc2ccccc2)cc1` reads 77.2% (active); that for `CN1CCN(S(=O)(=O)c2cccc(C(=O)Nc3sccc3C#N)c2)CC1`, 0.346%. `N#Cc1ccsc1NC(=O)CN1CCCCC1`: the inhibition was -2.27%. On to `COc1ccc(Cc2nnc(NC(=O)c3cc(OC)c(OC)c(OC)c3)s2)cc1OC`, for which the inhibition was 6.64%. Then `CN1CCN(c2ccc(S(=O)(=O)N3CCOCC3)cc2NC(=O)CCc2ccccc2)CC1`, with 3.6%. On to `CCc1nnc(NC(=O)CCC(=O)N2CCN(c3cc(C)ccc3C)CC2)s1`, for which the inhibition was -1.97%. In the case of `O=C(N/N=C\c1cccnc1)c1cc(-c2ccccc2)nc2c(Cl)cccc12`, the inhibition is 43.3% (active). Then `COc1ccc(C(=O)NNc2cc(C)nc(NNC(=O)c3ccc(OC)cc3)n2)cc1`, with 1.15%; and `CCOC(=O)c1ccccc1NC(=O)CSc1nc2ccccc2c(=O)[nH]1`, with 1.48%. Regarding `COc1ccc2[nH]c(=O)c(CNc3ccc(C)c(C)c3)cc2c1`, the inhibition was 0.515%. The result for `O=C(CSc1ccc([N+](=O)[O-])cn1)Nc1ccc(N2CCOCC2)c(Cl)c1` reads -1.64%; that for `CCOc1ccc(CNC(=O)C2CC(=O)N(C3CCCC3)C2)cc1OC` (stereo not drawn), -5.29%.

Take `CCC(=O)N(CCc1ccccc1)Cc1cc2cc(C)ccc2[nH]c1=O`: the inhibition is -6.3%. Then `COc1ccccc1CNC(=O)C1CCN(S(C)(=O)=O)CC1`, with 3.64%.

Turning to `Cc1cccc(OCC(=O)NCCNC(=O)c2cccnc2)c1`, the inhibition is -1.26%. Then `Cc1ccc(CNC(=O)c2ccc(CS(=O)Cc3cccc(Cl)c3)o2)cc1` (stereo not drawn), with -4.67%. As to `CN(CCOc1ccc(Br)cc1)CC(=O)Nc1cccc(S(=O)(=O)NC2=NCCC2)c1`, the inhibition was -4.16%.

For `CCCCNC(=O)CCn1nc(-c2ccc(Cl)cc2)ccc1=O`, the inhibition was -0.453%.

Consider `COc1ccccc1NC(=O)Nc1nnc(Cc2ccc(F)cc2)s1`, for which the inhibition was 0.132%. For the molecule `CC(C)Cc1ccc(C(C)C(=N)N)cc1` (stereo not drawn), the inhibition is 2.27%. Take `COc1ccc(C)cc1NC(=O)CNCc1cccs1`: the inhibition is -2.55%. For `C[N+](C)(C)CCNC(=O)c1cc[n+](Cc2ccccc2)c(/C=N/O)c1`, the inhibition was 77.9% (active).

Regarding `O=C(NC(CC(=O)N1CCN(c2ccccc2)CC1)c1ccccc1)c1ccccc1Cl` (stereo not drawn), the inhibition is -2.76%. Then `CC(C)CNC(=O)CC(c1ccccc1)c1c(O)ccc2ccccc12` (stereo not drawn), with -1.51%; and `CCCCNC(=O)CSc1nc2ccc(NC(=O)CSc3nnc(N)s3)cc2s1`, with 75.7% (active); and `C/C(=N\NC(=O)C1(C)CC1(Br)Br)c1ccc(C)cc1C` (stereo not drawn), with 3.9%. Take `CCCCn1c(N)c(N(CC(C)C)C(=O)C2CSC3(C)CCC(=O)N23)c(=O)[nH]c1=O` (stereo not drawn): the inhibition is 7.64%. The result for `Fc1cc(Br)ccc1NC(=S)Nc1cccnc1` reads -0.709%; that for `O=C(COC(=O)C1CCN(S(=O)(=O)c2ccc3c(c2)OCCO3)CC1)Nc1ccccc1OC(F)F`, 3.88%; that for `CCOc1ccc(C)cc1S(=O)(=O)NC1CCCCCC1`, 0.216%. Then `Cc1ccc(NC(=O)COc2ccc(/C=C3/NC(=O)NC3=O)cc2)cc1`, with -0.201%.

Turning to `CC(/C=C/c1ccco1)=N/NC(=O)C1COc2ccccc2O1` (stereo not drawn), the inhibition was -6.53%. Then `O=C1N/C(=C/c2cccn2-c2ccccc2)C(=O)N1c1cccc(Cl)c1`, with 0.178%. Then `COc1ccccc1NC(=O)COC(=O)c1ccccc1SCC(=O)N1CCCC1`, with 1.2%; and `CCNC(=O)COC(=O)CCNC(=O)c1cccc(C)c1`, with 82.3% (active); and `COc1ccc(Cc2nnc(N/N=C/c3ccccc3O)[nH]c2=O)cc1OC`, with -1.76%.

Take `COc1cc(C)c(Cl)cc1S(=O)(=O)n1ccnc1`: the inhibition is -3.09%. `COc1ccc(C)cc1NC(=O)CCCN1C(=O)NC(C)(C)C1=O`: the inhibition is 47.3% (active). Consider `COc1ccc(S(=O)(=O)N2CCCC(C(=O)Nc3ccc(NC(=O)c4ccccn4)cc3)C2)cc1` (stereo not drawn), for which the inhibition was 0.311%.

For `COCCCn1c(SCC(=O)Nc2ccccc2)nnc1-c1ccncc1`, the inhibition was 0.275%. Then `C=CC1=C(C(=O)O)N2C(=O)[C@@H](NC(=O)/C(=N/OCC(=O)O)c3csc(N)n3)[C@H]2SC1`, with 57.5% (active). In the case of `CC(C)c1ccc(/C=C2\NC(=O)NC2=O)cc1`, the inhibition is 82.8% (active). As to `O=C1C2C3C=CC(C4CC34)C2C(=O)N1/N=C/c1ccc(-c2ccccc2[N+](=O)[O-])o1` (stereo not drawn), the inhibition is -4.49%. `CCN(CC)S(=O)(=O)c1ccc(N2CCOCC2)c(NC(=O)C(C)Oc2ccc(F)cc2)c1` (stereo not drawn): the inhibition was -2.06%.

For `COc1ccc(CNc2nnnn2C)cc1`, the inhibition is 63.5% (active). The result for `CC(O)C(NS(=O)(=O)c1ccc(Cl)cc1)C(=O)OCc1cc([N+](=O)[O-])cc2c1OCOC2` (stereo not drawn) reads -3.62%; that for `COc1ccc(C2C3=C(CCCC3=O)N(CC(=O)O)C3=C2C(=O)CCC3)cc1`, -0.629%.

Regarding `COc1ccc(C2C3=C(OC(C)=O)c4ccccc4C3=Nc3c2c(=O)n(C)c(=O)n3C)cc1` (stereo not drawn), the inhibition was -1.29%.

Consider `CC(=O)N/C(=N/c1nc(C)cc(C)n1)Nc1ccc(F)cc1F`, for which the inhibition was -1.6%. The result for `Cc1cc(C)cc(Oc2c(C(F)(F)F)oc3cc(OCC(=O)O)ccc3c2=O)c1` reads 9.37%. Regarding `COc1cc(C(=O)OCC(=O)NC(C)CCc2ccccc2)cc(OC)c1OC` (stereo not drawn), the inhibition is -4.8%.

Turning to `COc1ccccc1C(CNC(=O)c1cccc(S(=O)(=O)Nc2ccc(F)cc2)c1)N(C)C` (stereo not drawn), the inhibition is -4.98%. Consider `S=C(Nc1cccnc1)Nc1ccccn1`, for which the inhibition is 63.4% (active). The result for `Cc1sc2nc(CSCC(=O)NC3CCCCC3)[nH]c(=O)c2c1C` reads -2.29%; that for `Cc1ccc(NC(=O)CN(C)C(=O)COC(=O)C(C)(C)Oc2ccc(Cl)cc2)cc1`, 1.01%. Then `O=C(CCC1CCCCC1)Nc1cc(C(F)(F)F)ccc1N1CCOCC1`, with 1.06%. For `COc1ccccc1N1CCN(C(=O)CCS(=O)(=O)c2ccc3c(c2)NC(=O)C(C)S3)CC1` (stereo not drawn), the inhibition was 0.853%. `Cc1cccc(N2C(=O)N3[C@H](c4ccc(F)cc4)[C@@H]4C(=O)N(C5CCCCC5)C(=O)[C@@H]4[C@]3(Cc3ccccc3)C2=O)c1`: the inhibition was 0.21%. Then `CCN1C(=O)N[C@@H](c2ccccc2)[C@H](C(C)=O)[C@H]1C`, with -2%; and `CCN1C(=NCCc2cccnc2)N[C@@H](c2ccccc2)C(C(=O)OC)=C1C`, with 67.6%; and `CCN1C(=NCCc2cccnc2)N[C@@H](c2ccccc2)[C@H](C(=O)OC)[C@H]1C`, with 68.2% (active).

For the molecule `CC1=C(C(N)=O)C(c2sccc2C)n2nnnc2N1` (stereo not drawn), the inhibition was 0.148%. Regarding `Cc1cc(Cl)ccc1C(=O)C1CCCN(C(=O)c2nonc2C)C1` (stereo not drawn), the inhibition is -5.04%. The result for `Cc1cc(=O)cc(C)n1-c1ccc(Cl)c(Cl)c1` reads 1.75%; that for `Cc1cc(/C=N/NC(=O)CC2(C)OCCO2)c(C)n1-c1ccc(Cl)c(Cl)c1`, 56.8% (active).

Consider `Cc1ccccc1-n1c(C)cc(/C=N/NC(=O)c2ccc(CN3CCOCC3)cc2)c1C`, for which the inhibition was 0.38%.

In the case of `CCOc1ccc(S(=O)(=O)Nc2ccncc2)c(C)c1C`, the inhibition was -0.833%.

Turning to `O=C(Oc1ccc(-c2nc(-c3ccccn3)no2)cc1)c1ccccc1`, the inhibition is 2.42%. `CCCc1nnc(SCC(=O)Nc2ccc(C(=O)OCC)cc2)o1`: the inhibition was -2.03%.

Take `O=[N+]([O-])c1ccc(N2CCN(CC(O)COc3ccccc3)CC2)cc1` (stereo not drawn): the inhibition is 0.14%.

As to `CC(=O)c1cccc(NC(=O)c2cc(C)nn2-c2ccccc2)c1`, the inhibition was -0.424%. Then `COc1cccc(NC(=O)CN(C)C(=O)/C=C/c2cn(-c3ccccc3)nc2-c2cccs2)c1`, with -4.72%; and `CCCc1nnc(SCC(=O)N2C(C)CCCC2C)n1CC` (stereo not drawn), with 0.831%.

As for `Cn1nnnc1NCc1ccc(Cl)c(Cl)c1`, the inhibition is 1.46%. As to `Cc1noc(C)c1S(=O)(=O)N(C)C[C@H]1Oc2ccc(NC(=O)C3CC3)cc2C(=O)N([C@H](C)CO)C[C@@H]1C`, the inhibition was -2.35%.

As for `CSc1nnc(SCc2nc3sc(C(=O)O)c(C)c3c(=O)[nH]2)s1`, the inhibition is 65.8% (active). In the case of `CCS(=O)(=O)c1ccc(-c2cccc(NC(=O)c3ccc(Br)o3)c2)nn1`, the inhibition was 95.4% (active).

In the case of `CC(C)(C)C(=O)CSc1ccc(S(=O)(=O)N2CCCC2)cn1`, the inhibition is -1.15%.

For `O=C(CNC1CCCCC1)NCC1(c2ccccc2)CCCC1`, the inhibition was 56.4% (active). Then `CC(C)COP(=O)(c1ccc(N(C)C)cc1)C(Nc1ccccc1)c1cccnc1` (stereo not drawn), with -0.443%.
